Source: PubChem BioAssay (National Center for Advancing Translational Sciences (NCATS))
S-ASM inh: blocks human secretory acid sphingomyelinase; placental ASM, HMU-PC fluorogenic substrate, 60 min; Potency, µM (top dose mostly 57.5 µM), inactives show at the highest dose activity change, negative = inhibition, most hits filed as inhibitors; actives 0.006% (n = 340,000); AID 504937; note: potency is the fitted concentration of half-maximal effect
Target sequence (P17405 47-631 limits assumed): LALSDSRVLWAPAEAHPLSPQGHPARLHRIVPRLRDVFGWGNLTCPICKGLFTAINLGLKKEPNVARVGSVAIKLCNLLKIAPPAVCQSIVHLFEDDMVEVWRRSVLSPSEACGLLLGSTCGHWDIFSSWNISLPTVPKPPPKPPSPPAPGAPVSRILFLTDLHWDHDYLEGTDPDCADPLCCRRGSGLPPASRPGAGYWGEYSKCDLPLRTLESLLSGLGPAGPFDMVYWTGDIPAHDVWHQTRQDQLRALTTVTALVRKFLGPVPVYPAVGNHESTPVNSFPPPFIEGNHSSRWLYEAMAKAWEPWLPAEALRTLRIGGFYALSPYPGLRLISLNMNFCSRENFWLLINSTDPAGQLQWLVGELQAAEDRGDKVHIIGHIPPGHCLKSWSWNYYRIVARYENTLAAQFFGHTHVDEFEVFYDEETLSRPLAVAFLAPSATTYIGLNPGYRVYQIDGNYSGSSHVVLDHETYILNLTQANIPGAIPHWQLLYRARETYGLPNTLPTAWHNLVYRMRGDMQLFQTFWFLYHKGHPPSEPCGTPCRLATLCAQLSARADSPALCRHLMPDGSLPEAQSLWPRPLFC
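Fluorescence read-out (Ex 386 nm, Em 447 nm) after stopping the reaction at pH 10. Enzyme: ASM from human placenta; substrate HMU-PC0, 9 uM final; 60 min, 37 °C. Compound preincubation 10 min, ambient temperature.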
IL-1B inflam inh: inhibitors of inflammasome signaling (IL-1 beta secretion); THP-1 LPS/ATP IL-1B secretion, AlphaLISA, 16 h; stronger effect = lower value; activity change, % at 57.5 µM; actives 4.7% (n = 360,000); AID 743279; in the data active = activity change below about -50%; inconclusive = mostly about -30% to -49%; note: % is set by controls: 0 for no effect and ±100 for the full control effect
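THP-1 cells pretreated 1 hr with compounds (up to 57.5 uM final), then stimulated with LPS (250 ng/mL final) plus ATP (1.25 mM final); secreted IL-1B measured by AlphaLISA after 16 hr, decreased signal indicating inhibition.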
DT40 TDP1 CPT: growth inhibition of DT40 Tdp1-/-;hTDP1 cells with camptothecin (screen for TDP1 inhibitors); chicken DT40 Tdp1-/-;hTDP1 cells + 20 nM CPT, ATP luminescence, 48 h; actives 12% (n = 420,000); Potency, µM (highest dose often 46.2 µM), inactives show at the top dose activity change, negative = growth inhibition, actives largely listed as inhibitors; AID 686979; note: potency is the fitted concentration of half-maximal effect; % is set by controls: 0 for no effect and ±100 for the full control effect; nearly all actives have a fitted effect of over 55% in size
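Cell growth measured by CellTiter-Glo luminescence after a minimum 48 h, 37 C compound exposure with 20 nM CPT in Tdp1-knockout DT40 cells stably expressing hTDP1, seeded 400/well; qHTS titration format.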
DT40 TDP1 no CPT: qHTS for Inhibitors of human tyrosyl-DNA phosphodiesterase 1 (TDP1): qHTS in cells in absence of CPT; DT40 Tdp1-/- hTDP1 cells, no CPT, ATP luminescence, 48 h; Potency, µM (highest dose often 46.2 µM), for inactives: at the highest dose activity change, negative = growth inhibition, most hits filed as inhibitors; actives 15% (n = 420,000); AID 686978, 2013; note: potency is the fitted concentration of half-maximal effect; % is set by controls: 0 for no effect and ±100 for the full control effect; nearly all actives have a fitted effect of over 55% in size
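Chicken DT40 Tdp1-/- cells stably complemented with human TDP1 were seeded at 400 cells/well with DMSO in place of 20 nM camptothecin. After compound pinning, cells grew at least 48 hr at 37 °C; viability read by CellTiter-Glo luminescence.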
HepG2 tox: HepG2 cytotoxicity, counter-screen for TGF-b inhibitors; HepG2 CAGA-GFP viability, ATP luminescence, 18 h; Potency, µM (top dose mostly 46.1 µM), for inactives: at the highest dose activity change, negative = cytotoxicity, hits mostly cytotoxic; actives 0.76% (n = 410,000); AID 588856; note: potency is the fitted concentration of half-maximal effect
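CellTiter-Glo luminescence gave cytotoxicity after 18 hours at 37 degrees C. The cells were HepG2 CAGA-GFP in 1% FBS DMEM, stimulated with 500 pg/mL TGF-beta after compound addition. %Activity was normalised to no-cell wells (complete cell-killing) and DMSO (no toxicity), and curves were fitted and classified.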
TGFb inhibitor: blocks TGF-b signaling | HepG2 CAGA-GFP TGF-b/SMAD3 reporter, GFP fluorescence, 18 h; TGF-beta stimulated, 500 pg/mL final | Potency, µM (highest dose often 46.1 µM), inactives show at the top dose activity, negative = inhibition, actives largely listed as inhibitors | actives 1.2% (n = 410,000) | AID 588855; note: potency is the fitted concentration of half-maximal effect; % is set by controls: 0 for no effect and ±100 for the full control effect; nearly all actives have a fitted effect of over 65% in size
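Inhibition of TGF-beta-driven CAGA-GFP reporter expression in HEPG2 cells is measured by cellular GFP fluorescence after 18 h stimulation with 500 pg/mL recombinant TGF-beta in 1% FBS medium at 37 degrees C.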
* = called active by the depositor; i = inactive; ? = inconclusive; . = not tested or not shown; ! = a repeat was not active; [ ] = remark or other dose. An excerpt weighted towards active compounds, which were near 19% of everything screened. Unless noted, calls come from the whole dose curve; as a rule, active = well fitted curve in the direction sought with a large enough effect; inconclusive = small, poorly fitted or top-dose-only effect, or another doubt; inactive = no such curve, though single readings can be large; an effect the other way counts as inactive or inconclusive.

SMILES	S-ASM inh	IL-1B inflam inh	DT40 TDP1 CPT	DT40 TDP1 no CPT	HepG2 tox	TGFb inhibitor
Cc1c(-n2cc(C(=O)c3cc(F)ccc3O)cc(C#N)c2=O)c(=O)n(-c2ccccc2)n1C	0%	-56*	4%	-10%	20%	33%
Nc1ccc2nc(-c3cccs3)[nH]c2c1	i	4	21µM*	?	-43%	-13%
COc1ccccc1-c1nc2c(c(SCC(=O)N3CCCCC3)n1)Cc1c(CO)cnc(C)c1O2	-1%	-4	9.2µM*	6.5µM*	5%	35%
Cc1nn(C)cc1CN1CCOc2ccc(CN3CCC(Oc4cccnc4)CC3)cc2C1	.	.	-7%[9.04 µM]	?	.	.
CCOC(=O)CSc1nnc(-c2c[nH]c3ccccc23)o1	2%	-93*	16%	7%	-12%	-33%
Cc1ccc(Nc2nc(N)c(C#N)c(CC#N)c2C#N)cc1	-2%	-97*	-15%	2%	-8%	8%
c1ccc(Nc2ccccc2Nc2ccccn2)nc1	2%	-9	-4%	5%	2%	12%
NNC(=O)C1SCCN1S(=O)(=O)c1ccc(Cl)cc1 (configuration not stated)	-2%	-13	8%	-19%	10%	8%
COc1ccc(-c2c(C#Cc3ccsc3)c3cc(-c4ccc(OC)c(F)c4)ccc3n2C)cc1	60%	14	?	?	4%	-20%
CCc1c(C)nc2ncnn2c1N1CCN(S(=O)(=O)c2ccc(OC)cc2)CC1	-1%	-1	3.7µM*	5.8µM*	-11%	-11%
CC(C)CNC(=O)N1c2ccccc2Sc2ccccc21	-3%	-15	-3%	?	-25%	?
COc1ccc(-c2csc(NC3OC(=O)c4c3ccc(OC)c4OC)n2)cc1OC (configuration not stated)	-1%	.	9.2µM*	15µM*	-48%	?
COc1ccccc1CNc1nc(NCc2ccccc2OC)c2sccc2n1	.	-52*	12µM*	15µM*	-52%	?
COc1ccc(C(C)(O)c2nc(-c3ccc(Cl)cc3)cs2)cc1 (configuration not stated)	.	21	?	?	3%	-5%
CC1=NN(C(N)=S)C(=O)C1N=Nc1c(C)n(C)n(-c2ccccc2)c1=O (configuration not stated)	-3%	5	-3%	-2%	1%	25%
COc1ccc(CCNC(=O)c2cccc(NS(=O)(=O)c3ccccc3F)c2)cc1OC	0%	14	2%	-10%	2%	0%
CCOC(=O)N1CCN(Cc2nc3c(c(=O)n(C)c(=O)n3C)n2CCC(C)C)CC1	1%	7	-29%	?	-21%	-12%
COc1ccc2c(c1)CC(C(=O)NCCN1CCN(c3ccccc3F)CC1)CO2 (configuration not stated)	.	.	?	?	-4%	-1%
CC1(C(=O)Nc2ccc3[nH]ncc3c2)CCN1C(=O)C1(c2ccccc2)CC1 (configuration not stated)	.	-18	8.2µM*	-17%	-30%	-6%
COc1ccc(C)cc1NC(=O)c1cc(S(=O)(=O)NC2CCCCCC2)ccc1F	.	.	?	?	-9%	?
O=C(NC1CCCCC1)N(c1ccccc1)c1nnc(-c2cccc([N+](=O)[O-])c2)s1	.	-6	26µM*	12µM*	-35%	4%
Oc1ccc(/C=C/c2nc(-c3ccccc3O)n(-c3ccccc3)n2)c(O)c1	.	.	-70%	?	14µM*	11µM*
O=C(CSc1nnnn1-c1ccc(Cl)cc1)Nc1cccnc1Cl	0%	8	23µM*	?	0%	6%
Nc1nc(N)nc(-c2ccc([N+](=O)[O-])o2)n1	4%	-12	?	23µM*	-19%	0%
CCc1ccc(CN2CCc3nc(N4CCN(c5ccccc5F)CC4)ncc3C2)cc1	.	.	?	18µM*	-19%	-14%
SMILES	S-ASM inh	IL-1B inflam inh	DT40 TDP1 CPT	DT40 TDP1 no CPT	HepG2 tox	TGFb inhibitor
CN(c1ccccc1)S(=O)(=O)c1ccc(NC(=O)C2CC2)cc1	-2%	1	0%	-16%	-25%	-11%
CCOC(=O)N1CCc2c(sc(NC(=O)CN(CC)CC)c2C#N)C1	-1%	90	-26%	?	2%	29%
Cc1cc(NC(=O)OC2CCCCC2)ccc1[N+](=O)[O-]	-9%	-51*	-7%	?	-9%	?
Oc1ccc(OCc2ccccc2)cc1	.	.	4µM*	?	.	.
COc1c(Cl)cc(C(=O)Nc2ccccc2C(=O)O)cc1Cl	25%	45	?	-16%	-42%	-8%
COc1ccc(CCNC(=O)CSc2nnc3ccc(-c4ccccn4)nn23)cc1	-2%	8	-25%	?	-3%	-1%
CCCCN(C)CCCNC(=O)C1(O)c2ccccc2NC(=O)N1c1ccc(Cl)cc1 (configuration not stated)	2%	-8	-17%	-3%	-3%	-9%
O=c1c2ccccc2nc(COc2ccccc2)n1/N=C/c1cn[nH]c1-c1ccccc1	-2%	-9	21µM*	16µM*	-34%	-2%
CCOC(=O)CCCCCC(=O)Nc1ccc2c(c1)CC(=O)N([C@@H](C)CO)C[C@@H](C)[C@@H](CN(C)C(=O)Nc1ccc(C(F)(F)F)cc1)O2	-12%	-5	?	?	-46%	?
O=C1[C@@H]2[C@@H](CN3CN(c4ccccc4)N=C(c4ccccc4)[C@@]23c2ccccc2)C(=O)N1c1ccccc1	393%	0	5.8µM*	13µM*	-44%	-16%
COc1ccc(-c2ccnc3nc(N4CCOCC4)nn23)cc1	269%	-10	-9%	-11%	-8%	4%
COc1ccccc1-c1noc(-c2ccc(NC3CCCC3)c([N+](=O)[O-])c2)n1	.	.	18µM*	23µM*	-2%	-10%
